One sequence from article PMC7862700, “An all-to-all approach to the identification of sequence-specific readers for epigenetic DNA modifications on cytosine” can be followed below.

What all share (test): DAPPL (digital affinity profiling via proximity ligation, sequencing); 10 mM Tris-HCl pH 7.5, 50 mM NaCl, 1 mM DTT, 4% glycerol, room temperature, 30 min; GST-TFs on glutathione beads, 16-mer random dsDNA library, 0.1% formaldehyde crosslink after washing; high values mean tight binding
In assay [1] the target is T1, FEV (Homo sapiens, UniProt Q99581 1-238).
T1 sequence: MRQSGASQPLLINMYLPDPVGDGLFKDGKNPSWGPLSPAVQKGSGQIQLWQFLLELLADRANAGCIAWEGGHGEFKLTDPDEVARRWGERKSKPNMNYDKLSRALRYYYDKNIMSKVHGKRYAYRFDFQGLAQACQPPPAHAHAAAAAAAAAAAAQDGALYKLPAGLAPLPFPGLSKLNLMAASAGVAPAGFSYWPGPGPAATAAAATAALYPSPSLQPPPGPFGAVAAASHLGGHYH
Particulars: protein: recombinant; tags: N-terminal GST; dsDNA, one strand shown. Summed up:
(§1)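 Human transcription factors fused to GST were expressed in yeast, captured on glutathione beads, given DNA barcodes and pooled with a GST-only negative control. Pools were incubated with 200 nmole of a 16-mer random double-stranded DNA library in Tris/NaCl/DTT/glycerol buffer at room temperature for 30 min. They were then washed, crosslinked with 0.1% formaldehyde, proximity-ligated (BsaI/T4 ligase, 1 h, 37 °C), PCR-amplified and sequenced on an Illumina NextSeq500. Binding signal is each 6-mer's read frequency for a factor divided by its frequency for the GST control.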

Assay [2] deals with ETV5 (Homo sapiens, UniProt P41161 1-510). Conditions: protein: recombinant; tags: N-terminal GST; dsDNA, one strand shown. A digest of the protocol:
as §1

Assay [3] deals with HSF1 (Homo sapiens, UniProt Q00613 1-529). Particulars: protein: recombinant; tags: N-terminal GST; chain copies: 3; dsDNA, one strand shown. A digest of the protocol:
as §1

The target in assay [4] is T2, SPIC (Homo sapiens, UniProt Q8N5J4 1-248).
T2 sequence: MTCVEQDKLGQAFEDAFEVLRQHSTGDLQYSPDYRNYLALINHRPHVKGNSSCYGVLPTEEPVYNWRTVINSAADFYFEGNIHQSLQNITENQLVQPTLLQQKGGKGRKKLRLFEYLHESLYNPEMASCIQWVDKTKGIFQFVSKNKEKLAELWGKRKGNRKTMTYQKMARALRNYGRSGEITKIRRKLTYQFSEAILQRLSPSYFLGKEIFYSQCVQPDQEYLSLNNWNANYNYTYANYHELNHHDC
Particulars: protein: recombinant; tags: N-terminal GST; dsDNA, one strand shown. A digest of the protocol: as §1

Assay [5] addresses ELF4 (Homo sapiens, UniProt Q99607 1-663). Conditions: protein: recombinant; tags: N-terminal GST; dsDNA, one strand shown. Summed up:
as §1

The target of assay [6] is T3, ELK4 (Homo sapiens, UniProt P28324-2 1-405).
T3 sequence: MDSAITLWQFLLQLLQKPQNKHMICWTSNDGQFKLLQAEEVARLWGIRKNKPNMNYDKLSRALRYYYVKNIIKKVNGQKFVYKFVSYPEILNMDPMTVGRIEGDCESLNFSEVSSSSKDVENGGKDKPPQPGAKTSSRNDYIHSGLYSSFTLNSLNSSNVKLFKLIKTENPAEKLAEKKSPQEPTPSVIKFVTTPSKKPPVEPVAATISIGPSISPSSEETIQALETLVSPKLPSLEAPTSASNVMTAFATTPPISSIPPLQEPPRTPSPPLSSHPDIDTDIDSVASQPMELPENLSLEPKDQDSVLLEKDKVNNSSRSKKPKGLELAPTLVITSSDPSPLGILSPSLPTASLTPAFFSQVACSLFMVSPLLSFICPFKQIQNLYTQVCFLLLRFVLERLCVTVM
Conditions: protein: recombinant; tags: N-terminal GST; dsDNA, one strand shown. Summed up: as §1

Assay [7] deals with T4, ETV2 (Homo sapiens, UniProt O00321 1-342).
T4 sequence: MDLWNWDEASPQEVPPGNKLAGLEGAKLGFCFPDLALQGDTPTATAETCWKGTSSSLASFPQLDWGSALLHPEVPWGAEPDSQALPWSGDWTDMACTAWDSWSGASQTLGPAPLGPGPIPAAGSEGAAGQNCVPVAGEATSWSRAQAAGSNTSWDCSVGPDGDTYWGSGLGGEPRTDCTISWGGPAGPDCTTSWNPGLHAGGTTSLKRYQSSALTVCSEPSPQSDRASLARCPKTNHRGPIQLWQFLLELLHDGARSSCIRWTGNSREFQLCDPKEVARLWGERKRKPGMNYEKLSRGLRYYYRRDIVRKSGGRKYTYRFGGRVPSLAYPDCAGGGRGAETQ
Conditions: protein: recombinant; tags: N-terminal GST; dsDNA, one strand shown. A digest of the protocol:
as §1

For assay [8], the target named is T5, ELF3 (Homo sapiens, UniProt P78545 1-371).
T5 sequence: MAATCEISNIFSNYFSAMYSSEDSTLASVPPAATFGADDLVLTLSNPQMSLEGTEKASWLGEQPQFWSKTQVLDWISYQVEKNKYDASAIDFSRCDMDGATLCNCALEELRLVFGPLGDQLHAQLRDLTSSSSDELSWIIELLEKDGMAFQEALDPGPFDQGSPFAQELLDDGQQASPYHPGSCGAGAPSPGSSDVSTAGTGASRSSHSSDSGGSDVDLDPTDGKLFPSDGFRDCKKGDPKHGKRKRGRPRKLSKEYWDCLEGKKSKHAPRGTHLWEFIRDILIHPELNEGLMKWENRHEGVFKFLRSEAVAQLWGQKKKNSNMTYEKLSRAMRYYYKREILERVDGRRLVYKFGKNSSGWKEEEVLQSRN
Conditions: protein: recombinant; tags: N-terminal GST; dsDNA, one strand shown. Summed up:
as §1

The target in assay [9] is CRX (Homo sapiens, UniProt O43186 1-299). Particulars: protein: recombinant; tags: N-terminal GST; dsDNA, one strand shown. A digest of the protocol:
as §1

The target of assay [10] is ETV1 (Homo sapiens, UniProt P50549 1-477). Particulars: protein: recombinant; tags: N-terminal GST; dsDNA, one strand shown. A digest of the protocol:
as §1

Assay [11] concerns the target T6, ERF (Homo sapiens, UniProt P50548 1-548).
T6 sequence: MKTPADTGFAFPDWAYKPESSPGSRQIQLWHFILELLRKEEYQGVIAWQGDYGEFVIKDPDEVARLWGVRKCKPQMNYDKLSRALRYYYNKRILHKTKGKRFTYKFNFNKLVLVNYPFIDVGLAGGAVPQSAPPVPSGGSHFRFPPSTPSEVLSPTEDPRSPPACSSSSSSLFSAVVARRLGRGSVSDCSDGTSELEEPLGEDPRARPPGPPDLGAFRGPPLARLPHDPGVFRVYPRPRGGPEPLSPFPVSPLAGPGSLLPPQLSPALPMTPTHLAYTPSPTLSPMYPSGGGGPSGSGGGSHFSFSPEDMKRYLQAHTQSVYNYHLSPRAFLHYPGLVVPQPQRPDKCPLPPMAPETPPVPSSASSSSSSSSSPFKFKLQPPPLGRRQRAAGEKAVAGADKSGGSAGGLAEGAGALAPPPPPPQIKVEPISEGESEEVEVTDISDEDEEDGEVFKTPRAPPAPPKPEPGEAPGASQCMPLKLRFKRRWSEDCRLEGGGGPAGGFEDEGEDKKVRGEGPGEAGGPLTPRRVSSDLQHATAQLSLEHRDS
Conditions: protein: recombinant; tags: N-terminal GST; dsDNA, one strand shown. A digest of the protocol:
as §1

Assay [12] addresses T7, ETV3L (Homo sapiens, UniProt Q6ZN32 1-361).
T7 sequence: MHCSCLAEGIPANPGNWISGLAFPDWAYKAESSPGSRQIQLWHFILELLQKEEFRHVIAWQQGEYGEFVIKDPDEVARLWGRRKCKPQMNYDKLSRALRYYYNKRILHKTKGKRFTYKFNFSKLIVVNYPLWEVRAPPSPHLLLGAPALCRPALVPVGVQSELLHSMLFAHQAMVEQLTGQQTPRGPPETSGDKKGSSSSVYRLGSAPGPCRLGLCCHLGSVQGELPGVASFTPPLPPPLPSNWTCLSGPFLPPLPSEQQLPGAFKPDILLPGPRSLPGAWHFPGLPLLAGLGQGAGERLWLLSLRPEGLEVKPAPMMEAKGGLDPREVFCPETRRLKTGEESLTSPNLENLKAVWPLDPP
Conditions: protein: recombinant; tags: N-terminal GST; dsDNA, one strand shown. Summed up: as §1

The target of assay [13] is T8, ETS2 (Homo sapiens, UniProt P15036 1-469).
T8 sequence: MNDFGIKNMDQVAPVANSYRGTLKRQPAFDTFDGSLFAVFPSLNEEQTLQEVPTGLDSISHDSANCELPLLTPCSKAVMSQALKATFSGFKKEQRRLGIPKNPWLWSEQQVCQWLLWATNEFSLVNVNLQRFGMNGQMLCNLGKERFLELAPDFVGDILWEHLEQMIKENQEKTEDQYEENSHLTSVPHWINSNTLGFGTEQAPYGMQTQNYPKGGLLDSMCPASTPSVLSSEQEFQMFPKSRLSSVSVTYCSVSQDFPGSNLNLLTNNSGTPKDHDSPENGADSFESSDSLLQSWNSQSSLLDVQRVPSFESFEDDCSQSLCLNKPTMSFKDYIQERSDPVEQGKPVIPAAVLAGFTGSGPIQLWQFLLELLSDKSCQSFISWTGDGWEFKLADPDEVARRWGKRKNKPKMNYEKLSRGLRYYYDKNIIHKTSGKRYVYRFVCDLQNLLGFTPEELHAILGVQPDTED
Particulars: protein: recombinant; tags: N-terminal GST; dsDNA, one strand shown. Summed up:
as §1

Assay [14] deals with T9, SPDEF (Homo sapiens, UniProt O95238 1-335).
T9 sequence: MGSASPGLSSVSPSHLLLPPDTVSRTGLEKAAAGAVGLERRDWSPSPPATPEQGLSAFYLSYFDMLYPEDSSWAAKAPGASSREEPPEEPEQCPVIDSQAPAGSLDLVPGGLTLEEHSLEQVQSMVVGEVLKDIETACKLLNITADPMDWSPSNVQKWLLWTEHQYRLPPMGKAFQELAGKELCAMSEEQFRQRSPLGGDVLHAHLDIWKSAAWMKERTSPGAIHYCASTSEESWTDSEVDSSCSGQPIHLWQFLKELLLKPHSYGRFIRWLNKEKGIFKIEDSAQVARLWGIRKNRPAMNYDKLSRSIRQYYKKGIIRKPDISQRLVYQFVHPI
Conditions: protein: recombinant; tags: N-terminal GST; dsDNA, one strand shown. A digest of the protocol:
as §1

In assay [15] the target is T10, ETV7 (Homo sapiens, UniProt Q9Y603 1-341).
T10 sequence: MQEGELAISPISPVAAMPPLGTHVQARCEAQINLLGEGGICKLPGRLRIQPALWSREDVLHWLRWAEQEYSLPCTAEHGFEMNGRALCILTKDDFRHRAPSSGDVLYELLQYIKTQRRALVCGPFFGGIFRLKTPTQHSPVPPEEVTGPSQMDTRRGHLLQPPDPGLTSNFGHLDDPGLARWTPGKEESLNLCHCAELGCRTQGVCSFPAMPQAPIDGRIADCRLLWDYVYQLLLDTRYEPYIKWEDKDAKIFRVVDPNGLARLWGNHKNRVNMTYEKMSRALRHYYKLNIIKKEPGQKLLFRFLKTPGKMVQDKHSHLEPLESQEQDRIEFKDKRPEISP
Conditions: protein: recombinant; tags: N-terminal GST; dsDNA, one strand shown. Summed up:
as §1

Assay [16] concerns the target T11, ELF5 (Homo sapiens, UniProt Q9UKW6-2 1-255).
T11 sequence: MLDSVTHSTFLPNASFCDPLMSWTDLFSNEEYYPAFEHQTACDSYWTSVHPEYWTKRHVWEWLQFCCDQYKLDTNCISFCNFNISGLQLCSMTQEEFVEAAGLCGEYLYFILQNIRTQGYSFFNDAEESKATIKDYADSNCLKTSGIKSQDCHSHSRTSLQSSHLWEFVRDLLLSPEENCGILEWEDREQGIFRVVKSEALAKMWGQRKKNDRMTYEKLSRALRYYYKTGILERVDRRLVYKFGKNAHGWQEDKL
Conditions: protein: recombinant; tags: N-terminal GST; dsDNA, one strand shown. Summed up: as §1

For assay [17], the target named is T12, ETV3 (Homo sapiens, UniProt P41162-2 1-143).
T12 sequence: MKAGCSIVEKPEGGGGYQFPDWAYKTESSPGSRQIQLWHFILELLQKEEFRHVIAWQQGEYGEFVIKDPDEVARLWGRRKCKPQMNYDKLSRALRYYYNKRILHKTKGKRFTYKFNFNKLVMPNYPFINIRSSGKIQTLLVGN
Conditions: protein: recombinant; tags: N-terminal GST; dsDNA, one strand shown. Summed up:
as §1

Assay [18] has as its target ETV6 (Homo sapiens, UniProt P41212 1-452). Particulars: protein: recombinant; tags: N-terminal GST; dsDNA, one strand shown. Summed up: as §1

Chain of HSF1 (Q00613 whole entry): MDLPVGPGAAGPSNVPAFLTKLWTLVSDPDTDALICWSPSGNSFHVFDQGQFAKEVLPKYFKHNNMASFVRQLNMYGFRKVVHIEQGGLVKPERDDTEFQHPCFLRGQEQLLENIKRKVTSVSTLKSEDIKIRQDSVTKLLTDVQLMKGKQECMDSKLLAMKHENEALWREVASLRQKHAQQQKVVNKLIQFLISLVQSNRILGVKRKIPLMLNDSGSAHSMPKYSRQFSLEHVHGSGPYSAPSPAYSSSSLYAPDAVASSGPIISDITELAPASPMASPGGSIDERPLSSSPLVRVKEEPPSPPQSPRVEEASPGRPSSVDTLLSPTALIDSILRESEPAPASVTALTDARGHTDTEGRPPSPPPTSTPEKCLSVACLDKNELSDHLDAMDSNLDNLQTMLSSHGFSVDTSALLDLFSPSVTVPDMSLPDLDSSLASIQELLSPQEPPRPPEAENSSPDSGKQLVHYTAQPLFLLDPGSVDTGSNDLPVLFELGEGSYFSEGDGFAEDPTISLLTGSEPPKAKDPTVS
Chain of ETV5 (P41161 whole entry): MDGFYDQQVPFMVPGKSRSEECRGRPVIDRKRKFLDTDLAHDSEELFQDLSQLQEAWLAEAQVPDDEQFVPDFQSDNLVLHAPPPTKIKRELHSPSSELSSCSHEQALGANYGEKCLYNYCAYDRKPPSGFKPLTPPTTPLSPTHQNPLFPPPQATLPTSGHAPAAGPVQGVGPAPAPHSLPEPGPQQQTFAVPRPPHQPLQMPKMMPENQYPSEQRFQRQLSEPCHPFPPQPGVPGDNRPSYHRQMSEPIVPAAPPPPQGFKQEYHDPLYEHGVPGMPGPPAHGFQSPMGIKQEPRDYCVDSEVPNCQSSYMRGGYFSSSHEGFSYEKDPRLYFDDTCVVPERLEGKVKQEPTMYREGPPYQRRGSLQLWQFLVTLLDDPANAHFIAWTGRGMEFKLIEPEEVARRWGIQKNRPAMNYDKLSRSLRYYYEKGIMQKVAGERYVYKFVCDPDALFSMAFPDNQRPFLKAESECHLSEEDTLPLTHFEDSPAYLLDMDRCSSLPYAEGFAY
Chain of ELF4 (Q99607 whole entry): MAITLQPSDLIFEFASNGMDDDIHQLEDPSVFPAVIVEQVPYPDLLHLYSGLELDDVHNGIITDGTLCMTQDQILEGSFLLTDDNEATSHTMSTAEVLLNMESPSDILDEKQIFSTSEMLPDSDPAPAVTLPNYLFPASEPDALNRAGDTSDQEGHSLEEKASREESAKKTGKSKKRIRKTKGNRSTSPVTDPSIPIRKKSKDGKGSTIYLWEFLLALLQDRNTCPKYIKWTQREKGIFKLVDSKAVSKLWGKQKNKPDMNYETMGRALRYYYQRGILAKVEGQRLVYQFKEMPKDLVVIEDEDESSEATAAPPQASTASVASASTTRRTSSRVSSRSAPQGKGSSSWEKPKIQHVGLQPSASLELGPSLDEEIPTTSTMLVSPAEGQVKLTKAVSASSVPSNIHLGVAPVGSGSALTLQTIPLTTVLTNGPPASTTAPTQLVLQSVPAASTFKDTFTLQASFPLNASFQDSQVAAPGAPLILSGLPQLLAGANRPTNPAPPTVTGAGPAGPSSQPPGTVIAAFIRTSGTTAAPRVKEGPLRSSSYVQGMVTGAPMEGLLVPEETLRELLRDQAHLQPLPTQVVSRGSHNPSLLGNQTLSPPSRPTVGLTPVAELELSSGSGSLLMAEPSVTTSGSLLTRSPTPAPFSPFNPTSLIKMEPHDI
Chain of ETV1 (P50549 whole entry): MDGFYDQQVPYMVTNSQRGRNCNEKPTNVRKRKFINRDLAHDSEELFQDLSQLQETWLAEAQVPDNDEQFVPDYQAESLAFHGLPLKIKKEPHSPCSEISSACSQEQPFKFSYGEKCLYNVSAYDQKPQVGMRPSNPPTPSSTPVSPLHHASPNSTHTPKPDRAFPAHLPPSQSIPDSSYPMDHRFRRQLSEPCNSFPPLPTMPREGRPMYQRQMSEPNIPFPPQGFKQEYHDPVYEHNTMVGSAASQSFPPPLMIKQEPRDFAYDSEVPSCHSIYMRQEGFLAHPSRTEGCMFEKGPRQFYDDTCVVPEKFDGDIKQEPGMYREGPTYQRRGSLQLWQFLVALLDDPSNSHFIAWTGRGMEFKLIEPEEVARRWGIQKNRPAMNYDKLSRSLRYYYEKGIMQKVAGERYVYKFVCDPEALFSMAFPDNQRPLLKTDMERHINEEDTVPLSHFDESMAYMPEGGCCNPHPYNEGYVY
Chain of ETV6 (P41212 whole entry): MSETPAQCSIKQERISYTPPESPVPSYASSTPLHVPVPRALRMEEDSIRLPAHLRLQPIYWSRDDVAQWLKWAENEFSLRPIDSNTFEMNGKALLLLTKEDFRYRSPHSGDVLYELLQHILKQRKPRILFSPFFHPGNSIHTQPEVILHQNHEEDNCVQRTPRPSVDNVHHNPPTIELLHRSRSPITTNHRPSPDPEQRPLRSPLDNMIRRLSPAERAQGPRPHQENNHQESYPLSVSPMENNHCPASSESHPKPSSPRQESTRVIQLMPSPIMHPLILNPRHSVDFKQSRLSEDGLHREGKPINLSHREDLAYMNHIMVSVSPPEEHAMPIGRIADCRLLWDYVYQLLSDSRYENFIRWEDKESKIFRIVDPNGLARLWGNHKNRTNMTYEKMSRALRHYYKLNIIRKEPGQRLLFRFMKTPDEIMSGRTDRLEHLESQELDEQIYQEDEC
Chain of CRX (O43186 whole entry): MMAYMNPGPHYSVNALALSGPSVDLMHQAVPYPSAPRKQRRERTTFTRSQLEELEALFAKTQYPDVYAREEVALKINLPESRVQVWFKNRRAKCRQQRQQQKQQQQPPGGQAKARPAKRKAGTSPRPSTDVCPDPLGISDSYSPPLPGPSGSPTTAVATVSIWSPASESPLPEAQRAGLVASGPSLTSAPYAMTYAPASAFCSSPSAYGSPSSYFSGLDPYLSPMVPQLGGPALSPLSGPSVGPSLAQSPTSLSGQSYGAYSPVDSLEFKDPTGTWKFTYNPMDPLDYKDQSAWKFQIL

For AACTCC, the binding signal is 1.32 fold enrichment (6-mer frequency, TF over GST control) in assay [1]; 1.32 fold enrichment (6-mer frequency, TF over GST control) in [2]; 1.23 fold enrichment (6-mer frequency, TF over GST control) in assay [3]; 1.32 fold enrichment (6-mer frequency, TF over GST control) in [4]; 1.3 fold enrichment (6-mer frequency, TF over GST control) in assay [5]; 1.13 fold enrichment (6-mer frequency, TF over GST control) in assay [6]. Besides, the binding signal is 1.23 fold enrichment (6-mer frequency, TF over GST control) in [7]; 1.13 fold enrichment (6-mer frequency, TF over GST control) in [8]; 1.19 fold enrichment (6-mer frequency, TF over GST control) in assay [9]; 1.26 fold enrichment (6-mer frequency, TF over GST control) in [10]; 1.36 fold enrichment (6-mer frequency, TF over GST control) in assay [11]; 1.27 fold enrichment (6-mer frequency, TF over GST control) in [12]. Also, the binding signal in [13] was 1.32 fold enrichment (6-mer frequency, TF over GST control); in [14], 1.33 fold enrichment (6-mer frequency, TF over GST control); in [15] it was 1.31 fold enrichment (6-mer frequency, TF over GST control); in [16], 1.32 fold enrichment (6-mer frequency, TF over GST control); in [17], 1.34 fold enrichment (6-mer frequency, TF over GST control); in assay [18] it was 1.4 fold enrichment (6-mer frequency, TF over GST control).
